# Sampled rows, rich in hits. Any-hit rate of the full collection: about 1.9%.
# PINK1 expr mod: modulators of PINK1 expression. PINK1 immunofluorescence, high-content cytometry, 24 h. Potency, µM (top dose mostly 76.6 µM), for inactives: at the top dose activation (PINK1 increase), hits mostly activators. hit rate 0.2% among 410,000; active = well fitted activation curve with a large enough effect; inconclusive = small, poorly fitted or top-dose-only effect; cell line not stated here; note: potency is the fitted concentration of half-maximal effect; % of control where 0% means no effect; nearly all actives have a fitted effect of over 65% in size
#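 Readout is PINK1 immunofluorescence, quantified alongside mitochondrial, cell and nuclear markers by laser-scanning microplate cytometry. Cells from a stable line were exposed to compound titrations (5 concentrations) for 24 hours, with CCCP controls.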
# ClpP mod: qHTS Assay for Activators of ClpP; Potency, µM (titrated, usually from 57.5 µM), for inactives: at the top dose activity change, negative = active; AID 651965, 2013; hit rate 1.9% among 340,000; ATP-dependent Clp protease proteolytic subunit (Bacillus subtilis (strain 168)), P80244; purified B. subtilis ClpP, FRET peptide cleavage, 20 min; active = well fitted falling curve with a large enough effect; inconclusive = small, poorly fitted or top-dose-only effect; inactive = no such curve, though single readings can be large or run the other way; note: potency is the fitted concentration of half-maximal effect; the source files actives as falling curves though it sought activators and does not explain the sign; nearly all actives have a fitted effect of over 65% in size
#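 ClpP 10 microg/mL final, pH 8 Tris/KCl buffer with BSA, glycerol, Tween-20; compound pinned in; FRET-FV substrate; RT 20 min; Ex320/Em430; ΔFRET vs ADEP 5.8 microM, DMSO, no enzyme.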
# Menin-MLL TR inh: inhibitors of human menin-MLL interaction, mutant MLL peptide | Menin + Texas Red MLL mutant peptide, fluorescence polarization | Potency, µM (titrated, usually from 61.6 µM), without a hit: at the highest dose FP activity change, negative = inhibition, usual class: inhibitors | hit rate 0.23% among 270,000 | AID 1768; active = well fitted inhibition curve with a large enough effect in the polarisation, with a control signal flat, not every such curve was filed as active; inconclusive = small, poorly fitted or top-dose-only effect, or effect the other way, or a change in a side signal; inactive = no such curve, though single readings can be large or run the other way; the % refers to the polarisation; note: potency is the fitted concentration of half-maximal effect; % of control where 0% means no effect
# Target sequence (O00255 whole entry, looked up): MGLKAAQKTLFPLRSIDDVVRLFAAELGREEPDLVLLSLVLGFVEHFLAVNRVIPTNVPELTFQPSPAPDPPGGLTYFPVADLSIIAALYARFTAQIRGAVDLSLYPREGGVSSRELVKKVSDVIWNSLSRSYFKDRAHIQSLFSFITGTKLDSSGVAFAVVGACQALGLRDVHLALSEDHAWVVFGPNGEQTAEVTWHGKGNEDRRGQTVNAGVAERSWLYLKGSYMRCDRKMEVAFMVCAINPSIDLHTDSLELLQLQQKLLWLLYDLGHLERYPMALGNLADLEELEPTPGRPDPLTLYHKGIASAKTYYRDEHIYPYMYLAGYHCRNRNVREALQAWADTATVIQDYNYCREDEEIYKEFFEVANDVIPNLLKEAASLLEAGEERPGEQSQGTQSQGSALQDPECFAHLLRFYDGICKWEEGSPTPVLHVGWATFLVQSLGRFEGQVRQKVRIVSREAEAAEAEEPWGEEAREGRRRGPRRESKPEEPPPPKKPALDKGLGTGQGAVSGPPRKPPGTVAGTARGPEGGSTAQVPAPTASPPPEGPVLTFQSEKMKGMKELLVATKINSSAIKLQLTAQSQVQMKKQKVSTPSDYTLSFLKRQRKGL
# Menin MLL FP FL: displaces fluorescein MLL peptide from human menin; Fluorescence polarization, fluorescein-MLL peptide displacement from menin; FP activity change, % at 61.4 µM; 290,000 tested, under 10 active; AID 1766; active = well fitted curve in the direction sought with a large enough effect in the polarisation, not every such curve was filed as active; inconclusive = small, poorly fitted or top-dose-only effect, or effect the other way, or a change in a side signal; inactive = no such curve, though single readings can be large or run the other way; the % refers to the polarisation; note: % of control where 0% means no effect
# Epigenetic derep: derepresses silenced GFP reporter in murine cells | AID 1865 | Potency, µM (highest dose often 53.9 µM), for inactives: at the highest dose GFP activation, most hits filed as activators | hit rate 0.2% among 280,000 | murine LDR cells, GFP reporter derepression, 30 h; active = well fitted activation curve with a large enough effect; inconclusive = small, poorly fitted or top-dose-only effect; note: potency is the fitted concentration of half-maximal effect; % of control where 0% means no effect; nearly all actives have a fitted effect of over 60% in size
#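 Murine LDR cells bearing a silenced CMV-driven GFP reporter were exposed to compound for 30 h at 37 C. After PBS washes, GFP-positive cells (20-120 um objects) counted by laser-scanning microplate cytometry.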
# CXXC DNA block: MLL CXXC-DNA interaction inhibition; Q03164; MLL-CXXC / FITC-HOXA9 DNA fluorescence polarization; Potency, µM (doses to about 115 µM), for the others: at the highest dose activity change, negative = inhibition, usual class: inhibitors; hit rate 0.037% among 290,000; AID 2662; active = well fitted inhibition curve with a large enough effect in the polarisation, with a control signal flat, not every such curve was filed as active; inconclusive = small, poorly fitted or top-dose-only effect, or effect the other way, or a change in a side signal; inactive = no such curve, though single readings can be large or run the other way; the % refers to the polarisation; note: potency is the fitted concentration of half-maximal effect
#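 Purified MLL-CXXC (added from a 7 uM solution) was preincubated 5 min at ambient with pinned compounds in 50 mM Tris-HCl pH 7.5, 50 mM NaCl, 1 mM DTT, 0.05% BSA. Fluorescein-labeled HOX-A9 DNA (50 nM solution) followed, 30 min, then polarization read.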
# The depositor's hits bear a star; ? = inconclusive; · = no result given; [ ] = another dose, or the depositor's remark.
SMILES,PINK1 expr mod,ClpP mod,Menin-MLL TR inh,Menin MLL FP FL,Epigenetic derep,CXXC DNA block
CCn1cc2c(n1)-c1c(oc(C(=O)Nc3cccc(C(F)(F)F)c3)c1C)CC2,6%,35µM*,·,·,1%,·
Cc1ccc(C)c(N/C(N)=N/c2nc(C)cc(C)n2)c1,15%,32µM*,?,3,-4%,1%
O=C(Cc1ccc(Oc2ccccc2)cc1)NO,0%,3%,·,·,·,·
CC(C)Cn1c(N)c(C(=O)COC(=O)c2cc(C3CC3)nc3ccccc23)c(=O)n(C)c1=O,2%,25µM*,38%,0,-1%,-1%
CCOC(=O)C1=C(C)NC2=C(C(=O)CCC2)C1c1cn(Cc2ccc(Cl)cc2Cl)nc1-c1ccccc1 (configuration not stated),0%,28µM*,20%,1,3%,-4%
COc1cc2[nH]c(=O)n(CCC(=O)NCc3cccnc3)c(=O)c2cc1OC,1%,28µM*,-7%,2,-1%,6%
CCN1/C(=C/c2ccc3cc(C)ccc3[n+]2CC)Sc2cc(C)ccc21,?,2%,?,?,2.8µM*,?
CC(C)Oc1ccc(Cn2c(-c3ccco3)n[nH]c2=S)cc1,0%,28µM*,8%,9,?,-7%
COc1ccc(CN2CCc3nnc(CCc4ccccc4)n3CC2)c(OC)c1C,0%,·,·,·,·,·
COc1ccc(-c2ccnc(-n3ncc(C(=O)NC(C)(C)CO)c3C3CC3)n2)cc1F,-1%,·,·,·,·,·
Cc1ccc(NC(=O)CCNC(=O)c2ccccc2Cl)cc1S(=O)(=O)N1CCCCCC1,8%,-1%,·,·,·,·
COc1cc2nc3c(c([Si](C)(C)C(C)(C)C)c2cc1OC)Cn1c-3cccc1=O,·,·,6%,?,7.9µM*,·
CCCc1cc(=O)oc2cc(C)cc(OCC(=O)NC3CC3)c12,5%,4%,-1%,0,·,-9%
COc1ccc2nc(N3CCOCC3)cc(C)c2c1,·,13µM*,1%,-1,0%,-4%
CCOc1ccccc1-n1nnnc1SCC(=O)Nc1cc2oc3ccccc3c2cc1OC,3%[38.3 µM],-2%,10µM*,6,0%,33%
COc1ccc(-c2cc3nc(-c4ccccc4)cc(N4CCN(C(C)=O)CC4)n3n2)cc1,-3%,5%,·,·,·,·
COc1ccc(NC(=S)N2CCC(c3nc4ccccc4o3)CC2)c(OC)c1,-1%,0%,-5%,5,2%,1%
CCOC(=O)NC(=O)CSc1nc(C)cc(C(F)(F)F)c1C#N,-3%,-12%,-4%,?,1%,26%
CN(Cc1ccon1)C(=O)c1cnn(-c2nccc(-c3ccc4c(c3)OCO4)n2)c1C1CC1,1%,·,·,·,·,·
CSc1nc(C)cc(/C=C\c2ccccc2)c1C#N,25%[38.3 µM],28µM*,-4%,4,1%,6%
Cc1ccc(N2C=Nc3ccc(C)c4nc(C)cc2c34)cc1,2%,22µM*,9%,-25,-3%,-5%
Cc1cccc(N2CCN(C(=O)c3ccc(NC(=O)CC4SC(N5CCCC5)=NC4=O)cc3)CC2)c1C (configuration not stated),1%,0%,·,·,·,·
COc1ccc(-c2ocnc2C(=O)NCc2nn(-c3ccccc3)nc2C)cc1,1%,4%,·,1,0%,-3%
Cc1cc(-c2ccccc2)c(C#N)c(N)n1,10%,32µM*,-5%,1,-1%,0%
CC(C)CC(=O)Nc1ccc2oc(-c3ccncc3)nc2c1,-1%,?,-8%,0,2%,-2%
SMILES,PINK1 expr mod,ClpP mod,Menin-MLL TR inh,Menin MLL FP FL,Epigenetic derep,CXXC DNA block
C/C(=N\NC(=O)c1cccc(Cl)c1)C1C(=O)c2ccccc2C1=O,40µM*,-2%,5%,8,-4%,6%
CC(=O)Nc1ccc(C(=O)N2CCCC(n3cc(C(=O)NCC(C)C)nn3)C2)cc1 (configuration not stated),1%,·,·,·,·,·
O=C(NC12CC3CC(CC(C3)C1)C2)c1ccccc1O,24%,28µM*,19%,5,0%,-5%
CCN(C/C=C/C#CC(C)(C)C)Cc1cccc(OCc2cc(-c3ccsc3)cs2)c1,·,·,8%,-2,·,·
O=C(NCC1CCCO1)c1ccccc1 (configuration not stated),-2%,-2%,0%,6,-1%,-8%
Nc1ccn([C@@H]2O[C@H](CO)[C@@H](O)[C@@H]2O)c(=O)n1,-1%,0%,-7%,1,0%,13%
O=C(COC(=O)c1ccccc1NCCO)Nc1ccc(S(=O)(=O)NC2=NCCCCC2)cc1,0%,14µM*,·,·,·,·
C=CCC1(CC=C)CCCN1C(=O)c1cc(COc2ccccc2SC)on1,1%,-2%,·,·,·,7%
CCOc1cc(-c2nnc(SCC(=O)Nc3ccc(F)c(F)c3)nc2-c2ccc(OC)c(OCC)c2)ccc1OC,13%,0%,·,·,16µM*,·
CCOc1ccccc1-n1nnnc1SCC(=O)Nc1cc(C)on1,0%[38.3 µM],0%,23%,6,-3%,1%
COCC(=O)Nc1cc(C(=O)N2CCc3ccccc3C2)c2c(c1)nc(-c1ccncc1)n2C,0%,·,·,·,·,·
COc1ccc2c(C)cc(N3CCN(c4ccc(F)cc4)CC3)nc2c1,·,28µM*,3%,8,3%,8%
Cc1ccc(S(=O)(=O)N2CCCCC2)cc1C(=O)N1CCN(c2ccccn2)CC1,-1%,28µM*,-19%,0,-8%,-2%
COc1ccc(N2CCN(c3ccc(NC(=O)C4CCCCC4)cc3C#N)CC2)cc1,6%,28µM*,?,-3,-1%,9%
COc1cc2cc(CN(Cc3cccnc3)C(=O)Nc3ccccc3)c(=O)[nH]c2cc1OC,2%,·,5%,-6,2%,-2%
C=C(/C=C/c1ccc(N(C)C)cc1)c1nc2ccccc2s1,10µM*,0%,·,·,·,·
COc1ccc(-c2nc3cnc(Nc4cccc(OC)c4)nc3n(CCC#N)c2=O)cc1,45µM*,·,?,?,·,·
CCCCCCCCCC[n+]1ccc(/C=C/c2c(C)[nH]c3ccccc23)c2ccccc21,·,1%,·,·,·,·
CN(C)c1ccc(/C=C/c2ccnc3ccc(O)cc23)cc1,6%,-3%,·,·,·,·

# Screening results (PubChem BioAssay)
